# Screening results (PubChem BioAssay)
# DAX1 inh-1 = DAX1 (NR0B1) inhibitors, primary screen, cell-based, HEK293, Gal4-DAX1, luciferase luminescence | Nuclear receptor subfamily 0 group B member 1 (Homo sapiens), P51843 | HEK293 Gal4-DAX1 luciferase reporter | inhibition, % at 6.75 µM | 340,000 compounds, 0.99% hits;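 active = inhibition above the mean over all tested compounds plus 3 SD, cut at about 4.2% in these data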;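 also: 0% = DAX1-transfected cells with DMSO and 100% = empty-vector control cells with DMSO; inhibition shows as a rise in luminescence from relieved DAX1 repression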
# Target sequence (P51843 207-470 limits assumed): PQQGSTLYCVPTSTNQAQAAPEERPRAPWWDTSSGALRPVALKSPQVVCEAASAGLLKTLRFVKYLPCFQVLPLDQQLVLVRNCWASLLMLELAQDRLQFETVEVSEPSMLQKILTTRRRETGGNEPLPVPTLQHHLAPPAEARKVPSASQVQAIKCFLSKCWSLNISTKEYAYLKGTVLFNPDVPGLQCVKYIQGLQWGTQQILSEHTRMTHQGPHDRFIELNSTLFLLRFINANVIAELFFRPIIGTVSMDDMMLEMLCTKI
# DAX1 inh-2 = DAX1 (NR0B1) inhibitors on StAR promoter, primary screen, cell-based, luminescence, SF-1 (NR5A1), full-length DAX-1 | inhibition, % at 6.8 µM | 370,000 compounds, 1.1% hits | AID 652010, 2013 | HEK293T StAR-luciferase reporter, SF-1/DAX-1 repression relief;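 active = inhibition above the mean over all tested compounds plus 3 SD, cut at about 3.6% in these data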;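 also: 0% = DAX-1 cells with DMSO and 100% = cells lacking DAX-1 with DMSO; higher inhibition means more luminescence from relief of DAX-1 repression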
# hcDAF12 agonist = H. contortus DAF-12 nuclear receptor activators, primary screen, cell-based, luminescence, HEK293, lit1-tk-luc reporter. HEK293 hcDAF-12 lit1-tk-luc reporter; 0% DMSO, 100% Δ7-dafachronic acid. activation, % at 6.8 µM. 370,000 compounds, 1.4% hits;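 active = activation above the mean of all tested compounds plus 3 SD, cut at about 5.5% in these data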;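 also: 100% = response to 3 µM Δ7-dafachronic acid high control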
# hgDAF12 agonist = H. glycines DAF-12 receptor agonists, primary screen, cell-based, luminescence, HEK293, GAL4 fusion, UAS-luciferase; Nuclear hormone receptor DAF-12 (Heterodera glycines), GAL4 fusion; HEK293 GAL4-hgDAF12 UAS-luciferase reporter, agonist luminescence; normalized to butyrate control; activation, % at 6.8 µM; 370,000 compounds, 1.8% hits;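 active = activation above a cutoff set at the mean of all screened compounds plus 3 SD, cut at about 10% in these data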;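 also: 0% = DMSO wells and 100% = sodium butyrate wells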
# SMARCA2 activ = SMARCA2 (BRM) function activators, primary screen, cell-based, luminescence, high throughput; AID 652017, 2013; activation, % at 9.1 µM; 370,000 compounds, 1% hits; MG213 cells, MMTV-luciferase reporter, dexamethasone, overnight; in the data active = activation above about 7.8%;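 also: 0% = vehicle wells and 100% = reference activator wells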
# ssDAF12 agonist = S. stercoralis DAF-12 nuclear receptor activators, primary screen, cell-based, luminescence, HEK293, GRIP1 co-expression, lit1-tk-luc. 370,000 compounds, 1% hits. HEK293 ssDAF-12/GRIP1 lit1-tk-luc reporter; % of 3 µM dafachronic acid response. AID 652126, 2013. activation, % at 6.8 µM;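 active = activation above the mean over all tested compounds plus 3 SD, cut at about 0.9% in these data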;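 also: 0% = DMSO-only wells and 100% = 3 µM delta7-dafachronic acid wells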
# SMARCA2 act conf = SMARCA2 (BRM) function activators, confirmation, cell-based, luminescence, triplicate; 3,500 compounds, 30% hits; MG213 cells, MMTV-luciferase with dexamethasone, overnight; MG213 cells expressing E1A, Rb sequestered; DMSO wells 0%, reference activator 100%; activation, % at 9.1 µM; shares compounds with SMARCA2 activ;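 active = activation above its plate's cutoff, the mean activation of tested wells plus 3 SD, cut at about 7.9% in these data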
# VP16 Luc act = GAL4-VP16 luciferase reporter activation, counter-screen for SMARCA2 (BRM) activator project, cell-based, pG5luc, luminescence, high throughput; HEK293 GAL4-VP16 pG5luc reporter; scaled: DMSO wells 0%, SAHA wells 100%; shares compounds with SMARCA2 activ; activation, % at 9.1 µM; 3,500 compounds, 41% hits;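 active = activation above the solvent-only control well mean plus 3 SD, averaged across control plates, cut at about 5.2% in these data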
# An asterisk follows results filed as active; x = not tested or not shown. Compounds with a hit are over-represented: about 4.8% of the library has one in this group of screens.
SMILES,DAX1 inh-1,DAX1 inh-2,hcDAF12 agonist,hgDAF12 agonist,SMARCA2 activ,ssDAF12 agonist,SMARCA2 act conf,VP16 Luc act
C/C(=N\NC(=O)c1ccc(O)cc1O)c1cccnc1,1,2,0,4,10*,0,3,3
O=C(NCC(=O)N1CCOCC1)c1ccc(Br)cc1,1,0,1,-1,-1,-1,x,x
CCN1CCN(c2ccc(NC(=O)c3cccc(F)c3)cc2Cl)CC1,0,4,1,13*,14*,-1,9.1*,5.8*
Cc1cc(C)c2[nH]c(=O)c(CN(Cc3cccnc3)C(=S)NCCCN(C)C)cc2c1,0,1,-1,1,11*,-2,-4,2
CCCC(=O)OC12CCCN(C1)/C(=C/c1cccc(OC)c1)C2 (configuration not stated),x,0,1,-1,0,-1,x,x
Cc1[nH]c2ccccc2c1/C=N/Nc1nc2ccccc2[nH]1,x,-1,2,-2,21*,-1,9.2*,5
COCc1[nH]nc2c1C(c1cccc(C(F)(F)F)c1)NC2=O (configuration not stated),x,-1,1,0,-4,-1,x,x
CCCN(CC1CC1)C(=O)CSc1nnc(-c2ccncc2)n1-c1ccc(OC)cc1,x,-1,-2,1,-2,-1,x,x
CCOC(=O)CC[C@@]1(C(=O)OCC)C[C@@H](CC(=O)NCc2ccc(OC)c(OC)c2)C(=O)N2CCCC=C21,x,0,-1,-2,-3,-1,x,x
Cc1ccc(S(=O)(=O)Cc2ccc(C(=O)N3CCC(C(N)=O)CC3)o2)cc1,0,-1,2,0,-2,-1,x,x
O=C(Nc1ccc(F)cc1)c1ccccc1NC(=O)C1CC=CCC1C(=O)O (configuration not stated),0,1,1,5,0,-1,x,x
CCc1c(C(=O)Nc2ccc(C)c(C)c2)[nH]c(C)c1C(C)=O,0,1,-1,5,3,-1,x,x
COCCCNC(=O)c1ccc2nc(Cc3ccc(OC)cc3)oc2c1,3,2,2,9,11*,0,5,9.3*
C#CCN1CC(N(C)CCOC(=O)c2occ3ccccc23)CS1(=O)=O (configuration not stated),x,1,-2,-2,4,-1,x,x
CN(CCCNC(=O)CCCOc1cc(=O)n(C)c2ccccc12)Cc1ccccc1,3,0,1,0,9.6*,-1,2,3
C=CCn1c(SCC(=O)NCc2ccco2)nnc1-c1ccc2ccccc2n1,-1,-1,-4,2,8.3*,-2,-1,1
O=C(NC1CCN(C(=O)N2CCOCC2)CC1)c1ccccc1,1,-1,-2,1,4,-1,x,x
Cc1c(F)cccc1NS(=O)(=O)c1ccccc1C#N,1,0,0,-1,9.2*,-1,-3,0
Cn1c(SCC(=O)c2ccccc2)ncc(C(=O)Nc2ccccc2)c1=O,0,2,2,4,-1,1,x,x
COc1cc(OC)cc(N2CCN(S(=O)(=O)c3ccc(-n4cnnn4)cc3)CC2)c1,1,0,0,-1,9.6*,-1,1,2
Nc1ccc(C(=O)NN2C(=O)[C@H](Cl)C2c2ccc(Cl)cc2)cc1 (some centres not stated),0,-3,5.9*,4,8.3*,0,-15,1
O=C(NCC1CCCO1)c1sc2cc(Cl)ccc2c1Cl (configuration not stated),-1,1,2,7,10*,-1,8.4*,9.4*
O=[N+]([O-])c1ccc2c(c1)[nH]c(=S)n2-c1ccccc1,2,0,1,-1,2,-1,x,x
O=C(Nc1cccc(-c2ccc(N3CCOCC3)nn2)c1)c1cccc(Cl)c1,1,0,3,4,9.4*,-1,5,7.0*
CCNC(=O)N1C[C@H]2CON(C)[C@H]2C[C@H]1c1ccc(N2CCCCC2)cc1,x,0,-1,4,-3,-1,x,x
SMILES,DAX1 inh-1,DAX1 inh-2,hcDAF12 agonist,hgDAF12 agonist,SMARCA2 activ,ssDAF12 agonist,SMARCA2 act conf,VP16 Luc act
O=C(/C=C/c1cccc(Cl)c1)NCCc1ccccc1,0,1,2,7,3,0,x,x
CC(CN1C(C)CCCC1C)OC(=O)c1ccccc1Br (configuration not stated),0,1,-2,0,8.4*,-1,2,0
CCCCN(CC)CCCNC(=O)c1cc2c(=O)n(CC)c3ccccc3c2s1,4.7*,1,2,0,14*,-1,3,8.1*
COc1cc(-c2cnc3c(NC=O)cc(-c4ccc(S(C)(=O)=O)cc4)cn23)cc(OC)c1OC,x,-1,-4,-2,-4,-2,x,x
CCOC(=O)CCCSc1nc(-c2ccc3c(c2)OCO3)cc(C(F)(F)F)c1C#N,0,0,1,2,8.7*,-1,0,2
COc1ccc(OC)c(/C=N/N=C(\N)c2nonc2N)c1,3,0,4,9,7,0,x,x
COc1ccc(-c2csc(NCc3ccco3)n2)cc1,3,0,2,2,9.2*,-1,9.5*,13*
O=C1/C(=C/c2ccco2)Cc2ccccc21,-1,0,1,7,11*,0,13*,4
COC(=O)C1=CN(c2ccc(OC)cc2)C(N)=C(C#N)C1c1cccc2ccccc12 (configuration not stated),x,0,0,-4,2,-1,x,x
Cc1cccc2nc(=S)n(C(=O)c3ccco3)n12,4.6*,3,3,13*,8.6*,0,7,14*
